From PubChem BioAssay AID2447 (National Center for Advancing Translational Sciences (NCATS), 2010)
The other results are listed elsewhere or left out. Inconclusive results are not listed. Calls of active or inactive are those of the source. Calls follow the shape of the full dose curve.

assay: Cell Viability Secondary Assay for Inhibitors of the Interaction of Thyroid Hormone Receptor and Steroid Receptor Coregulator 2; settings: HepG2 viability, ATP luminescence (CellTiter-Glo), 72 h
From the text: NIH Molecular Libraries Probe Production Network [MLPCN] NIH Chemical Genomics Center [NCGC] MLPCN Grant: DK058080 Assay Provider: R. Kip Guy, St. Jude Children's Research Hospital NCGC Assay Overview: Thyroid receptor (TR) regulates many homeostatic processes including basal metabolism, cardiovascular function, body weight, and lipid trafficking. TR modulators are potential therapeutics for obesity and hyperlipidemias but current thyroid analogs have undesirable side effects, particularly cardiac stimulation. This secondary assay characterized compounds identified in the qHTS for Inhibitors of the Interaction of Thyroid Hormone Receptor and Steroid Receptor Coregulator 2 (PubChem AID 1485). The effect of compounds on the viability of HepG2 cells was assessed by measuring ATP levels.
NCGC Assay Protocol Summary: HepG2 cells were grown to 80% confluence, collected, and cells were dispensed at 500 cells/25 ul/well into 384 well plates (Costar 3712). Following transfer of 100 nL compound (ranging from 2.5 nM to 50 uM), cells were incubated for 72 hours at 37 C and 5% CO2. Following this incubation, plates were equilibrated at ambient temperature for 30 min, 25 ul of CellTiter-Glo (Promega) was added and luminescence was detected by an EnVision (PerkinElmer) reader.

Row | Structure (SMILES) | Potency | outcome
1 | CS(=O)(=O)c1ccc(C(=O)OCC(=O)N2CCC(c3ccccc3)CC2)cc1[N+](=O)[O-] | 8.9 µM (active) | 
2 | O=C(COC(=O)c1cccc([N+](=O)[O-])c1)NC1C2CC3CC(C2)CC1C3 (stereo not drawn) |  | inactive
3 | CS(=O)(=O)c1ccc(C(=O)OCC(=O)N2CCNc3ccccc32)cc1[N+](=O)[O-] | 18 µM (active) | 
